Experimental findings from PubChem BioAssay (Tox21) are described below.

The structures appear in SMILES notation. “And” between values parts separate entries of the source, which are not always exact repeats. Identical values can stand only once. Inconclusive results are not listed. The source holds several records for some structures; these can differ, active in one and inactive in another. The source made the active and inactive calls. Calls come from the whole dose curve; as a rule, active = well fitted curve in the direction sought with a large enough effect in the repeat runs; inconclusive = weak or mixed curves; inactive = no such curve, though single readings can be large; an effect the other way counts as inactive or inconclusive.
% is set by controls: 0 for no effect and ±100 for the full control effect; potency is the fitted concentration of half-maximal effect.

One assay is described as follows: qHTS RealTime-Glo MT Cell Viability Assay in HepG2 cells - 8 hour (AID 1224873). Note: nearly all actives have a fitted effect of over 55% in size. The settings on record: RealTime-Glo luminescence; series mostly up to 76.8 µM. In short, it runs like this:
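HepG2 cells mixed with RealTime-Glo MT reagents (NanoLuc plus cell-permeant prosubstrate) were seeded at 600 cells/well, incubated 5 h at 37 C/5% CO2, then pinned with compounds in DMSO; nonlytic luminescence tracked viability during 40 h treatment.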
In general terms: qHTS replaces the single test concentration by a dilution series.
For `CCCCCCCCCCCCCCCCCCn1cc[n+](C)c1`, the Potency result was “inactive”.

On to `COC[C@H](C)N(C(=O)CCl)c1c(C)csc1C`, for which the Potency entry was “inactive”.

In the case of `C[C@H]1CC[C@@H]2[C@@H](C)[C@H]3[C@H](C[C@H]4[C@@H]5CC=C6CC(O[C@@H]7O[C@H](CO)[C@H](O)[C@H](O[C@@H]8O[C@H](CO)[C@@H](O)[C@H](O)[C@H]8O)[C@H]7O[C@H]7O[C@@H](C)[C@H](O)[C@@H](O)[C@H]7O)CC[C@]6(C)[C@H]5CC[C@]34C)N2C1` (stereo partly specified), the Potency is 45.1 µM (active).

As to `Cc1cc(C)cc(OP(=O)(Oc2cc(C)cc(C)c2)Oc2cc(C)cc(C)c2)c1`, the Potency entry is “inactive”.

Turning to `Cc1ccc(C(=O)Cl)cc1`, the Potency entry was “inactive”.

Take `COP(N)(=S)OC`: the Potency entry is “inactive”.

`NNC(=O)c1ccccc1`: the Potency entry is “inactive”.

For `CCN`, the Potency entry is “inactive”.

Take `N#Cc1ccccc1N`: the Potency result was “inactive”.

Take `CN(CCCC(O)c1cccnc1)N=O` (stereo unspecified): the Potency result was “inactive”.

Turning to `S=C=Nc1cccc2ccccc12`, the Potency entry is “inactive”.

On to `O=C(CCCN1CCC2(CC1)C(=O)NCN2c1ccccc1)c1ccc(F)cc1`, for which the Potency entry is “inactive”.

Take `CC(C)(C)OO`: the Potency entry is “inactive”.

As for `C[C@]12CC[C@@H]3c4ccc(OC(=O)N(CCCl)CCCl)cc4CC[C@H]3[C@@H]1CC[C@@H]2O`, the Potency entry was “inactive”.

As to `ClCCN1CCOCC1`, the Potency result was “inactive”.

With `[Hg+2].[I-].[I-]`, the Potency was 12.3 µM (active).

As to `Cl/C=C\CCl`, the Potency result was “inactive”.

`CC(O)C#N` (stereo unspecified): the Potency result is “inactive”.

In the case of `c1ccc(OCC2CO2)cc1` (stereo unspecified), the Potency entry was “inactive”.

`ClC1=C(Cl)[C@]2(Cl)[C@@H]3[C@@H]4C[C@@H]([C@H]5O[C@@H]45)[C@@H]3[C@@]1(Cl)C2(Cl)Cl`: the Potency was 43.6 µM (active).

For `CCOCCOC(C)=O`, the Potency result was “inactive”.

Turning to `CCC[CH2][Sn]([CH2]CCC)([CH2]CCC)[O]C(=O)c1ccccc1`, the Potency is 0.776 µM (active).

Turning to `CCCCCCCCCCBr`, the Potency result is “inactive”.

As for `Oc1ccc(I)cc1`, the Potency entry was “inactive”.

Consider `O=c1[nH]c2ccccc2n1CCCN1CCC(n2c(=O)[nH]c3cc(Cl)ccc32)CC1`, for which the Potency result was “inactive”.

As for `Cc1cc(Cl)ccc1O[C@H](C)C(=O)O`, the Potency result was “inactive”.

Take `CCCCCCCCCCCCCN1CC(C)OC(C)C1` (stereo unspecified): the Potency result is “inactive”.

As for `O=c1ssc(Cl)c1Cl`, the Potency was 21.9 µM (active).

Regarding `C[C@@H](Oc1ccc(Cl)cc1Cl)C(=O)O`, the Potency result is “inactive”.

Regarding `COP(=O)(CCC(=O)NCO)OC`, the Potency entry is “inactive”.

Turning to `C=COCCCl`, the Potency result is “inactive”.

Consider `CNC(C)Cc1ccc2c(c1)OCO2` (stereo unspecified), for which the Potency entry was “inactive”.

On to `CCCSP(=O)(OCC)SCCC`, for which the Potency entry was “inactive”.

Consider `CCS(=O)(=O)c1cccnc1S(=O)(=O)NC(=O)Nc1nc(OC)cc(OC)n1`, for which the Potency entry is “inactive”.

Turning to `CCCCCCCCCCCCCCCC[N+](C)(C)C`, the Potency entry is “inactive and 49 µM (active)”.

`O=c1[nH]c2ccccc2n1C1CCN(CCCC(c2ccc(F)cc2)c2ccc(F)cc2)CC1`: the Potency is 43.6 µM (active) and inactive.

`CCOP(=S)(OCC)SCS(=O)(=O)C(C)(C)C`: the Potency entry is “inactive”.

As for `CC(=O)Nc1ccc2c(c1)Cc1ccccc1-2`, the Potency entry is “inactive”.

A further assay is described as follows: qHTS RealTime-Glo MT Cell Viability Assay in HEK293 cells - 40 hour (AID 1224874). Note: nearly all actives have a fitted effect of over 50% in size. The settings on record: RealTime-Glo luminescence; max response: stronger effect = lower value. In short, it runs like this: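 HEK293 cells mixed with RealTime-Glo reagents (NanoLuc plus cell-permeant prosubstrate) at 600 cells/well, preincubated 5 h at 37 C/5% CO2, then given 23 nL compound in DMSO. Nonlytic luminescence from viable cells was read at 0, 8, 16, 24, 32 and 40 h.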
For the compound `CCCCCCCCCCCCCCCCCCn1cc[n+](C)c1`, the Potency was 7.72 µM (active).

Turning to `COC[C@H](C)N(C(=O)CCl)c1c(C)csc1C`, the max response is 19.6% (inactive).

For the compound `C[C@H]1CC[C@@H]2[C@@H](C)[C@H]3[C@H](C[C@H]4[C@@H]5CC=C6CC(O[C@@H]7O[C@H](CO)[C@H](O)[C@H](O[C@@H]8O[C@H](CO)[C@@H](O)[C@H](O)[C@H]8O)[C@H]7O[C@H]7O[C@@H](C)[C@H](O)[C@@H](O)[C@H]7O)CC[C@]6(C)[C@H]5CC[C@]34C)N2C1` (stereo partly specified), the Potency is 14.3 µM (active).

With `Cc1cc(C)cc(OP(=O)(Oc2cc(C)cc(C)c2)Oc2cc(C)cc(C)c2)c1`, the max response was -16.9% (inactive).

Take `Cc1ccc(C(=O)Cl)cc1`: the max response was -5.57% (inactive).

With `COP(N)(=S)OC`, the max response was 0.707% (inactive).

Regarding `NNC(=O)c1ccccc1`, the max response is -4.85% (inactive).

With `CCN`, the max response is 19.6% (inactive).

As to `N#Cc1ccccc1N`, the max response is 0.901% (inactive).

Take `CN(CCCC(O)c1cccnc1)N=O` (stereo unspecified): the max response is -1.33% (inactive).

Take `S=C=Nc1cccc2ccccc12`: the max response is 2.28% (inactive).

Turning to `O=C(CCCN1CCC2(CC1)C(=O)NCN2c1ccccc1)c1ccc(F)cc1`, the Potency was 13.4 µM (active).

For the compound `CC(C)(C)OO`, the max response was 12.3% (inactive).

As for `C[C@]12CC[C@@H]3c4ccc(OC(=O)N(CCCl)CCCl)cc4CC[C@H]3[C@@H]1CC[C@@H]2O`, the max response is -6.19% (inactive).

Consider `ClCCN1CCOCC1`, for which the max response is -16.3% (inactive).

In the case of `[Hg+2].[I-].[I-]`, the Potency is 2.45 µM (active).

In the case of `Cl/C=C\CCl`, the max response was 11.8% (inactive).

For `CC(O)C#N` (stereo unspecified), the max response is -0.282% (inactive).

Turning to `c1ccc(OCC2CO2)cc1` (stereo unspecified), the max response was 7.88% (inactive).

Turning to `ClC1=C(Cl)[C@]2(Cl)[C@@H]3[C@@H]4C[C@@H]([C@H]5O[C@@H]45)[C@@H]3[C@@]1(Cl)C2(Cl)Cl`, the Potency is 44.9 µM (active).

For `CCOCCOC(C)=O`, the max response is 4.22% (inactive).

As for `CCC[CH2][Sn]([CH2]CCC)([CH2]CCC)[O]C(=O)c1ccccc1`, the Potency was 0.389 µM (active).

Consider `CCCCCCCCCCBr`, for which the max response was -10.6% (inactive).

Consider `Oc1ccc(I)cc1`, for which the max response was -9.46% (inactive).

As for `O=c1[nH]c2ccccc2n1CCCN1CCC(n2c(=O)[nH]c3cc(Cl)ccc32)CC1`, the Potency is 10.7 µM (active).

With `Cc1cc(Cl)ccc1O[C@H](C)C(=O)O`, the max response is -1.32% (inactive).

In the case of `CCCCCCCCCCCCCN1CC(C)OC(C)C1` (stereo unspecified), the max response is -1.65% (inactive).

For the compound `O=c1ssc(Cl)c1Cl`, the Potency is 13.8 µM (active).

On to `C[C@@H](Oc1ccc(Cl)cc1Cl)C(=O)O`, for which the max response was 0.534% (inactive).

Regarding `COP(=O)(CCC(=O)NCO)OC`, the max response was 14% (inactive).

Take `C=COCCCl`: the max response was 15.2% (inactive).

As for `CNC(C)Cc1ccc2c(c1)OCO2` (stereo unspecified), the max response is -1.8% (inactive).

As for `CCCSP(=O)(OCC)SCCC`, the max response is -0.268% (inactive).

On to `CCS(=O)(=O)c1cccnc1S(=O)(=O)NC(=O)Nc1nc(OC)cc(OC)n1`, for which the max response is 6.92% (inactive).

Turning to `CCCCCCCCCCCCCCCC[N+](C)(C)C`, the Potency was 8.4 µM (active) and 21.9 µM (active) and 9.52 µM (active).

With `O=c1[nH]c2ccccc2n1C1CCN(CCCC(c2ccc(F)cc2)c2ccc(F)cc2)CC1`, the Potency was 17.4 µM (active) and 16.9 µM (active).

On to `CCOP(=S)(OCC)SCS(=O)(=O)C(C)(C)C`, for which the max response was -15.1% (inactive).

In the case of `CC(=O)Nc1ccc2c(c1)Cc1ccccc1-2`, the max response was -12.3% (inactive).
